# Test results as given in the supplement of paper PMC12350171.
# Structures can show the parent of a compound that is named as a salt. Unmarked numbers belong to inactive results.
# Columns and labels:
# Settings in all cases: 20 µM
# [1] = test system: Salmonella enterica typhimurium; experiment: growth AUC normalised to DMSO control (fraction of control); higher = less growth inhibition, active = hit call of the paper
# Method in brief: (§1)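 Pathogens passaged twice anaerobically were inoculated at a starting OD578 of 0.01 into pre-reduced mGAM plates with drug at 20 μM and 1% DMSO, sealed with breathable membranes. Haemophilus parainfluenzae medium was supplemented with hemin and NAD. OD578 was read hourly for 24 h, with three biological replicates. Growth-curve AUC was computed by the trapezoidal rule up to the exponential-to-stationary transition and normalised to DMSO controls on the same plate.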
# Shigella flexneri = experiment: as above
# Method in brief: as §1
# Vibrio cholerae = experiment: as above
# Method in brief: as §1
# [2] = test system: Yersinia pseudotuberculosis; experiment: as above
# Method in brief: as §1
# P. vulgatus RND KO = experiment: growth AUC normalised to DMSO control (median) (fraction of control); higher = less growth inhibition, active = hit call of the paper
# Method in brief: (§2)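 For normalised area under the curve, growth curves were truncated at entry into stationary phase, integrated by the trapezoidal rule and divided against vehicle wells on the same plate. The curves came from strains passaged twice overnight without oxygen and then grown in mGAM in 96-well plates at a starting OD578 of 0.01. Each well held an approved-drug library compound at 20 μM with 1% DMSO, and OD578 was read hourly for 24 h in an anaerobic incubator. Values are medians of three biological replicates.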
# P. vulgatus WT = experiment: as above
# Method in brief: as §2
# [3] = test system: S. enterica typhimurium WT; experiment: as above
# Method in brief: as §2
# [4] = test system: S. enterica typhimurium tolC KO; experiment: as above
# Method in brief: as §2
# 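Throughout, for growth AUC normalised to DMSO control (median): active when median AUC fell below 0.1.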
SMILES,growth AUC normalised to DMSO control [1],growth AUC normalised to DMSO control (Shigella flexneri),growth AUC normalised to DMSO control (Vibrio cholerae),growth AUC normalised to DMSO control [2],growth AUC normalised to DMSO control (P. vulgatus RND KO),growth AUC normalised to DMSO control (P. vulgatus WT),growth AUC normalised to DMSO control [3],growth AUC normalised to DMSO control [4]
CC(C)(Sc1cc(C(C)(C)C)c(O)c(C(C)(C)C)c1)Sc1cc(C(C)(C)C)c(O)c(C(C)(C)C)c1 [Probucol],0.996,1.02,0.998,0.985,1,0.997,1.01,1
COc1ccc(CC(C)NCC(O)c2ccc(O)c(NC=O)c2)cc1 (configuration not stated) [Formoterol fumarate],1.01,1.07,0.995,1.05,1.01,1.02,1.01,0.998
CN(C)CCC(c1ccc(Br)cc1)c1ccccn1 (configuration not stated) [Brompheniramine maleate],0.99,1,1.02,1,0.994,0.995,0.977,0.856
CC(=O)c1ccc(S(=O)(=O)NC(=O)NC2CCCCC2)cc1 [Acetohexamide],1,0.998,0.984,0.989,0.949,1,0.996,0.994
O=C(Nc1cccc2c(=O)cc(-c3nnn[nH]3)oc12)c1ccc(OCCCCc2ccccc2)cc1 [Pranlukast],1.01,0.991,1,0.95,0.968,0.957,1.01,0.987
CCS(=O)(=O)CCn1c([N+](=O)[O-])cnc1C [Tinidazole],1.01,0.99,1,0.971,0.0183 (active),0.0185 (active),1,0.995
Cn1c(=O)c2c(ncn2CC2OCCO2)n(C)c1=O [Doxofylline],1,1.07,1.01,0.99,1.02,1.06,0.999,1
CC#C[C@]1(O)CC[C@H]2[C@@H]3CCC4=CC(=O)CCC4=C3[C@@H](c3ccc(N(C)C)cc3)C[C@@]21C [Mifepristone],1.01,0.988,0.994,1.01,0.93,0.954,0.999,0.92
COc1c(N2C[C@@H]3CCCN[C@@H]3C2)c(F)cc2c(=O)c(C(=O)O)cn(C3CC3)c12 [Moxifloxacin],0.00585 (active),0.0275 (active),0.0211 (active),0.0337 (active),0.017 (active),0.0128 (active),0.0075 (active),0.00519 (active)
CN(C)CC/C=C1/c2ccccc2COc2ccc(CC(=O)O)cc21 [Olopatadine hydrochloride],1.02,0.963,1.03,1.02,0.99,0.984,0.992,0.992
C=C1/C(=C\C=C2/CCC[C@]3(C)[C@@H]([C@H](C)/C=C/[C@@H](O)C4CC4)CC[C@@H]23)C[C@@H](O)C[C@@H]1O [Calcipotriene],0.987,0.931,0.972,0.977,0.931,0.958,1.01,0.946
CCOC(=O)c1ccc(N)cc1 [Benzocaine],1.02,1.03,1.07,1.03,1.04,1.07,1.01,1.01
Cc1onc(-c2c(Cl)cccc2Cl)c1C(=O)N[C@@H]1C(=O)N2[C@@H]1SC(C)(C)[C@@H]2C(=O)O [Dicloxacillin sodium salt hydrate],0.997,1.01,1,1.01,0.081 (active),0.0487 (active),1.01,0.00514 (active)
CN(C)CCC=C1c2ccccc2CCc2ccccc21 [Amitryptiline hydrochloride],0.997,0.999,0.905,1.01,0.993,0.959,0.998,0.97
